High-throughput results: PubChem, National Center for Advancing Translational Sciences (NCATS)
Only some compounds are listed: those with a hit (about 12% of all), similar ones and a draw of the others.
PLK1 PBD block – qHTS for Inhibitors of PLK1-PDB (polo-like kinase 1 - polo-box domain): Primary Screen; Potency, µM, hits mostly inhibitors; Serine/threonine-protein kinase PLK1 (Homo sapiens), P53350; hit rate 2.8% among 360,000; Plk1 PBD binding of FITC phosphopeptide, fluorescence polarization; AID 720504, 2013; also: series mostly up to about 57 µM; nearly all actives have a fitted effect of over 65% in size
JMJD2A Tudor – qHTS Assay for Inhibitors of JMJD2A-Tudor Domain; Lysine-specific demethylase 4A (Homo sapiens), O75164; hit rate 4.4% among 390,000; Potency, µM (highest dose often 114 µM), actives largely listed as inhibitors; AlphaScreen JMJD2A-Tudor / H3K4me3 peptide binding; also: nearly all actives have a fitted effect of over 50% in size
BAZ2B inh – qHTS Assay for Inhibitors of BAZ2B; Potency, µM (titrated, usually from 114 µM), usual class: inhibitors; hit rate 4.4% among 360,000; Bromodomain adjacent to zinc finger domain protein 2B (Homo sapiens), Q9UIF8; AlphaScreen BAZ2B-H3K14Ac peptide displacement; AID 504333, 2011; also: nearly all actives have a fitted effect of over 60% in size
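AlphaScreen displacement: compounds (up to 110uM) incubated 30 min at room temperature with a preformed 50 nM BAZ2B/50 nM biotinylated H3K14Ac peptide complex in PBS pH 7.4 with Tween-20. Donor and acceptor beads at 10 ug/mL final added, 20 min light-protected before reading.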
G9a inh – qHTS Assay for Inhibitors of Histone Lysine Methyltransferase G9a; Histone-lysine N-methyltransferase EHMT2 (Homo sapiens), Q96KQ7; G9a H3K9 monomethylation, AlphaScreen, 2 h; Potency, µM (series often up to 102 µM), actives largely listed as inhibitors; hit rate 8.8% among 350,000; AID 504332, 2011; also: nearly all actives have a fitted effect of over 75% in size
Target sequence (Q96KQ7 913-1193 limits assumed): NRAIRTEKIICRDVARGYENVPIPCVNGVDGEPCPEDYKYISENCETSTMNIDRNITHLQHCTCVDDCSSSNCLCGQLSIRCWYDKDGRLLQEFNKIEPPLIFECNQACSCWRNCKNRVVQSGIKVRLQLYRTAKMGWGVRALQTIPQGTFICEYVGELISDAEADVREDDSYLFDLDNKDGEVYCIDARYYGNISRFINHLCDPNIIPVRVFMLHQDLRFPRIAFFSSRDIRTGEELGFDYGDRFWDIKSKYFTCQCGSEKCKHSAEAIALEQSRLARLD
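Signal arises when biotinylated H3K9 peptide, once monomethylated, bridges streptavidin donor and antibody-captured acceptor beads. Enzyme at 20 nM was preincubated 15 min with test compounds; peptide 500 nM and SAM 20 uM then reacted for 2 h.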
HP1b chromo inh – HTS for Inhibitors of HP1-beta Chromodomain Interactions with Methylated Histone Tails. Chromobox protein homolog 1 (Homo sapiens), P83916. AlphaScreen HP1-beta / biotin-H3K9me3 peptide binding. Potency, µM (top dose mostly 114 µM), most hits filed as inhibitors. hit rate 0.56% among 390,000. AID 540317, 2011; also: nearly all actives have a fitted effect of over 70% in size
Target sequence (P83916 whole entry, looked up): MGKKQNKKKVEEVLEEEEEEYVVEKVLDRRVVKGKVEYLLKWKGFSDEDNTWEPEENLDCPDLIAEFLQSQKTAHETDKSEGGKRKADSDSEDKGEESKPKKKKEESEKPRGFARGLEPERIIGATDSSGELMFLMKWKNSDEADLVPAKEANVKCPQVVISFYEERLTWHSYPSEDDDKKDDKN
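AlphaScreen: HP1-beta (50 nM) preformed 30 min with biotin-H3(1-18)K9me3 peptide (50 nM) in PBS pH 7.4, 0.01% Tween-20. Compound added for 30 min at RT, then streptavidin donor/nickel chelate acceptor beads (10 ug/mL) for 30 min.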
Sfp inh – qHTS Assay for Inhibitors of Bacillus subtilis Sfp phosphopantetheinyl transferase (PPTase) | 4'-phosphopantetheinyl transferase ffp (Bacillus subtilis), Q9F4F7 | Biochemical Sfp PPTase activity, qHTS | Potency, µM, actives largely listed as inhibitors | hit rate 3.5% among 310,000;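 also: the enzyme is Sfp with the accession as filed and its product quenches rhodamine fluorescence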
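Reaction rates are the 30-min fluorescence difference (ex 525, em 598 nm) in wells containing 15 nM Sfp, 5 uM rhodamine-CoA and 12.5 uM BHQ-2-YbbR at pH 7.6 with 10 mM MgCl2.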
Of the large screens only hits and unclear results are named; the others gave an inactive call. Calls follow the shape of the dose curve; as a rule, active = well fitted curve in the direction sought with a large enough effect; inconclusive = small, poorly fitted or top-dose-only effect, or another doubt; inactive = no such curve, though single readings can be large; an effect the other way counts as inactive or inconclusive.

Cc1ccccc1Cn1c(=O)n(CCCCC(=O)NCc2ccc3c(c2)OCO3)c(=O)c2ccccc21	none (no result: PLK1 PBD block, Sfp inh)
COc1ccc(CCNc2ccc(C(CC(N)=O)NC(=O)c3cc(OC)ccc3OC)cc2[N+](=O)[O-])cc1 (centres undefined)	JMJD2A Tudor inconclusive, BAZ2B inh 32µM, G9a inh 45µM
COc1ccc(C(=O)NC(=S)Nc2ccc(N3CCOCC3)cc2)cc1Cl	JMJD2A Tudor 25.1µM, BAZ2B inh 22.4µM, G9a inh 25.1µM, HP1b chromo inh inconclusive
COc1ccc(N2CCN(CCCNC(=O)c3sc4ncccc4c3-n3cccc3)CC2)cc1	JMJD2A Tudor 40µM, BAZ2B inh 35µM, G9a inh 16µM (no result: PLK1 PBD block, Sfp inh)
Cc1cc2nc(-c3ccccc3Br)n(/C=C(\c3ccccc3)n3c(=O)[nH]c4ccccc43)c2cc1C	none (no result: JMJD2A Tudor, BAZ2B inh, G9a inh, HP1b chromo inh, Sfp inh)
Cc1ccc(S/C(=N/S(=O)(=O)c2ccc(Cl)cc2)c2ccccc2)cc1	none (no result: PLK1 PBD block, BAZ2B inh, G9a inh, Sfp inh)
CC1(C)CC(N2CCCCC2)=CC(=[N+]2CCCCC2)C1	G9a inh inconclusive
CC[n+]1c(/C=C2\C=C(C)CC(C)C2)sc2ccccc21 (centres undefined)	PLK1 PBD block inconclusive, JMJD2A Tudor 50.1µM, BAZ2B inh inconclusive, G9a inh inconclusive, Sfp inh 35.5µM
O=C(Nc1nccs1)c1cc([N+](=O)[O-])ccc1Cl	none (no result: G9a inh)
O=C(O)c1ccc2c(c1)C(=O)N([C@H](Cc1ccc(C(F)(F)F)cc1)C(=O)O)C2=O	none (no result: PLK1 PBD block, HP1b chromo inh)
Cc1c(Cl)cccc1NC(=O)Nc1nnc(N(C)C2CCCCC2)s1	BAZ2B inh inconclusive (no result: PLK1 PBD block, Sfp inh)
O=C(CCCN1C(=O)/C(=C\c2ccccc2)SC1=S)Nc1ccc(O)cc1C(=O)O	BAZ2B inh 35µM (no result: G9a inh)
COc1cccc(-c2ccc(C3=CC(=O)CC(C)(C)C3=O)cc2)c1OC	none (no result: JMJD2A Tudor, BAZ2B inh, G9a inh, HP1b chromo inh, Sfp inh)
CCOc1cc(CNC(=O)c2ccc3c(c2)nc2n3CCCCC2)ccc1OC	none (no result: PLK1 PBD block, Sfp inh)
Cc1cccc(N(Cc2ccccc2)C(=O)c2ccc(S(C)(=O)=O)cc2)c1	G9a inh inconclusive
O=C(CSc1nnc(NC2CCCCC2)s1)Nc1ccc(N2CCOCC2)cc1	none
CC#CCN1c2ccccc2[C@]23C[C@@H](C(=O)OC)N(S(=O)(=O)CCCC)C2=NC(C(=O)OC)=C(C(=O)OC)[C@H]13	none (no result: PLK1 PBD block, JMJD2A Tudor, BAZ2B inh, G9a inh, HP1b chromo inh)
CCCCN1C(=O)C(O)=C(C(C)=O)C1c1ccccc1[N+](=O)[O-] (centres undefined)	BAZ2B inh inconclusive, G9a inh inconclusive, Sfp inh 17.8µM
O=C(CSc1ncccn1)N/N=C/c1cccc(OC2CSC2)c1	BAZ2B inh inconclusive
O=C(CSc1nnc2sc3ccccc3n12)c1ccco1	PLK1 PBD block inconclusive, G9a inh 10µM
COc1ccc(O)c(/C=N/NC(=O)c2ccc(OCc3cccc(Br)c3)cc2)c1	JMJD2A Tudor 35.5µM, BAZ2B inh inconclusive
COc1ccc(S(=O)(=O)c2c(N)n(Cc3ccco3)c3nc4ccccc4nc23)cc1	PLK1 PBD block inconclusive, G9a inh 44.7µM, Sfp inh 56.2µM
O=C(O)CCCCCNC(=O)/C=C/c1ccco1	none
CN1CCc2c(sc3c2C(=O)NC(c2ccc(OC(=O)c4ccc(C(C)(C)C)cc4)cc2)N3)C1 (centres undefined)	G9a inh 7.9µM (no result: PLK1 PBD block, Sfp inh)
COc1cccc(CN2CCN(C(c3ccccc3)c3ccccc3)CC2)c1O	JMJD2A Tudor 50µM, BAZ2B inh 35µM, HP1b chromo inh inconclusive, Sfp inh inconclusive (no result: G9a inh)
Cc1[nH][nH]c(=O)c1C(c1ccc(-c2ccc(C(=O)O)cc2)o1)c1c(C)[nH][nH]c1=O	PLK1 PBD block 24µM, BAZ2B inh 56µM, G9a inh 3.5µM, HP1b chromo inh inconclusive
Cc1ccc(OCCN2CCN(C)CC2)c([N+](=O)[O-])c1	JMJD2A Tudor 3.5µM, BAZ2B inh 50µM, G9a inh 2.5µM, Sfp inh inconclusive
COc1ccc(CCN2C(=O)/C(=C\c3ccco3)SC2=S)cc1OC	BAZ2B inh 8.9µM, G9a inh 45µM, Sfp inh 18µM
CCOc1cc(N2CCOCC2)c(OCC)cc1NC(=O)c1c(C)noc1C	G9a inh 15.8µM (no result: Sfp inh)
CCC(=O)OCOc1ccc(/C=C2/CCC(CN(C)C)C2=O)cc1 (centres undefined)	PLK1 PBD block 4.7µM, JMJD2A Tudor 89µM, HP1b chromo inh inconclusive (no result: BAZ2B inh, G9a inh, Sfp inh)
